# Compound activity as filed in PubChem BioAssay.
# This excerpt belongs to a sample that is enriched for hits.
# BL2 CD40 inh: inhibitors of CD40-induced NF-kB signaling, primary screen, BL2 cells, luciferase reporter, single point | CD40L-induced, 4 h | inhibition, % at 10 µM | actives 0.94% (n = 83,000);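 active means mean inhibition of at least 50% with a set share of replicates also reaching that level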;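 further: 0% = neutral control wells and 100% = IKK inhibitor VII at 50 µM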
# Starred values were filed as active, the others as inactive; [ ] = another dose, or the depositor's remark.
SMILES,BL2 CD40 inh
O=C1c2ccccc2CCC1CNCCc1ccc(O)cc1 (stereo not drawn),91*[25 µM]
CCN(CC)c1c([N+](=O)[O-])ncn1C,4
COc1ccc(/C=C\c2nc(=O)c3ccccc3o2)cc1,46*
O=C(/C=C/c1ccccc1)c1ccccc1,-42
COc1ccc(/C=N/NC(=O)CC(=O)N/N=C/c2ccc(OC)cc2)cc1,3
c1ccc(-c2ccc(C3[C@H]4CNC[C@@H]3N4Cc3ccccn3)cc2)cc1 (stereo partly drawn),-17
CCCNC(=O)Nc1ccc2c(c1)C(=O)N(C)[C@@H]1CC[C@H](CC(=O)NC3CCC3)O[C@@H]1CO2,4
COc1cccc(CC(=O)n2nc(N)c3cc4ccc(OC)cc4nc32)c1,4
Cc1ccc(CONC(=O)c2ccc([N+](=O)[O-])cc2)cc1,-21
C[C@@H]1CN([C@@H](C)CO)C(=O)Cc2cc(NS(=O)(=O)c3ccc(F)cc3)ccc2O[C@@H]1CN(C)C(=O)NC1CCCCC1,3
O=C(Cc1cccc([N+](=O)[O-])c1)Nc1ccccc1,-2
C[C@@H]1CN([C@@H](C)CO)C(=O)c2cc(NS(C)(=O)=O)ccc2O[C@@H]1CN(C)Cc1ccccc1,6
N#C[C@@H]1[C@@H](c2ccc(C#Cc3cccc(F)c3)cc2)[C@@H](CO)N1C(=O)C1CCCC1,-47
CCS(=O)(=O)N1CCCCN2[C@@H](CO)[C@@H](c3ccc(-c4ccc(C#N)cc4)cc3)[C@@H]2C1,-3[25 µM]
O=C(COC(=O)c1ccccc1[N+](=O)[O-])Nc1cccnc1Cl,-35
N#CCSc1nc2ccccc2o1,11
CCN(CC)c1ccc(C(NC(=O)C(C)C)c2ccc3cccnc3c2O)cc1 (stereo not drawn),75*
O=C(NC1CC1)c1ccc(-c2nc3ccccc3s2)s1,75*
CC(=O)N(C)C[C@H]1OCc2ccccc2-c2ccccc2C(=O)N([C@H](C)CO)C[C@@H]1C,-18[25 µM]
CC12CN3CC(C)(CN(C1)C3c1ccc3ccccc3c1O)C2=O (stereo not drawn),7
CCOCCCNC(=O)/C(C#N)=C/c1ccc(Cl)c([N+](=O)[O-])c1,73*
O=C(C[C@@H]1C[C@H]2c3cc(NC(=O)CC4CC4)ccc3O[C@H]2[C@@H](CO)O1)NCC1CC1,-10[25 µM]
O=C(C[C@H]1CC[C@@H]2[C@H](COC[C@@H](O)CN2C(=O)c2ccncc2)O1)NCc1cc(F)cc(F)c1,-8[25 µM]
COc1cccc(CN2[C@@H](CO)[C@H](c3ccccc3)C23CN(C(=O)C2CCCCC2)C3)c1,-2[25 µM]
CC(=O)Cn1c(CN2CCCC2)nc2ccccc2c1=O,0
SMILES,BL2 CD40 inh
C/C=C/c1ccc([C@H]2[C@@H](CO)N[C@@H]2CNC(=O)C2CC2)cc1,-5[25 µM]
N#Cc1ccc(-c2ccc(C3[C@@H]4CN(C(=O)C5CCCC5)C[C@H]3N4)cc2)cc1 (stereo partly drawn),3
CSc1ncc(Cl)c(C(=O)Nc2nnc(SC)s2)n1,-2
C[C@@H]1CN(C)C(=O)c2cccnc2O[C@H]1CN(C)S(C)(=O)=O,35*
O=C(c1ccccc1)N1CCN(C(=O)N2CCOCC2)CC1,8
COC(=O)c1c(C(=O)OC)c(C)n(Cc2ccco2)c1C,11
CCCCNC(=O)CN(c1cccc(Br)c1)S(C)(=O)=O,7
C[C@@H]1CN([C@@H](C)CO)C(=O)c2cc(NC(=O)Nc3ccc(F)cc3)ccc2O[C@@H]1CN(C)S(=O)(=O)c1ccc(Cl)cc1,14
COc1ccc(Cl)cc1N(C(C)C(=O)O)S(C)(=O)=O (stereo not drawn),-1
CC(C)CCCCCCCCCCCCC(=O)NCC(=O)NC1C(O)C(O)C(Nc2ncnc3nc[nH]c23)OC1C(O)CO (stereo not drawn),104*
Cc1ccc(S(=O)(=O)N[C@H]2CC[C@H](CCn3cc(C4CCCC4)nn3)O[C@H]2CO)cc1,4
CNC[C@H]1Oc2ccc(NS(C)(=O)=O)cc2C(=O)N(C)C[C@@H]1C,-2
C[C@H]1CN([C@@H](C)CO)C(=O)c2cccc(NS(=O)(=O)c3ccc(Cl)cc3)c2O[C@H]1CN(C)Cc1ccc(C(=O)Nc2ccccc2N)cc1,-43[25 µM]
Cc1ccc(S(=O)(=O)N2[C@@H]3CNC[C@H]2C3c2ccc(-c3ccc(C(=O)N(C)C)cc3)cc2)cc1 (stereo partly drawn),-5
O=C(Nc1ccc(NC(=O)c2cccs2)cc1)c1ccc2c(c1)OCCO2,3
COCc1cc(CN2CCCC2)c(O)c2ncccc12,10
CCCCNC(=O)C1(C)CCCCN1C(=O)c1oc2ccccc2c1C (stereo not drawn),5
CN1C(=O)c2cc(NC(=O)C3CCOCC3)ccc2OC[C@H]2O[C@H](CC(=O)NCC3CC3)CC[C@@H]21,6
